Results from PubChem BioAssay AID624330 (Southern Research Specialized Biocontainment Screening …, 2012).
In all, about 340,000 compounds went through this assay and about 2,100 (0.62%) were called active.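 The calls were made as follows: active = first-screen hits whose inhibition reached a set limit at any dose in the follow-up dose series; inconclusive = inhibition above the set first-screen limit but never retested; inactive = the rest.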 A selection follows. Entries with a potency or affinity are not part of this list.

biological target: Rac GTPase-activating protein 1 (Homo sapiens) (UniProt Q9H0H5); test: MgcRacGAP GTPase-activating activity inhibitors, confirmation, biochemical, ADP Hunter fluorescence, primary and confirmatory (AID 624330); details: MgcRacGAP-stimulated Rac1 GTP hydrolysis, at 30 µM, hits give high values, GST-tagged Rac1 F28L mutant substrate;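 also: fluorescence reports GDP produced by GAP-driven GTP hydrolysis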
Sequence (Q9H0H5 whole entry, looked up): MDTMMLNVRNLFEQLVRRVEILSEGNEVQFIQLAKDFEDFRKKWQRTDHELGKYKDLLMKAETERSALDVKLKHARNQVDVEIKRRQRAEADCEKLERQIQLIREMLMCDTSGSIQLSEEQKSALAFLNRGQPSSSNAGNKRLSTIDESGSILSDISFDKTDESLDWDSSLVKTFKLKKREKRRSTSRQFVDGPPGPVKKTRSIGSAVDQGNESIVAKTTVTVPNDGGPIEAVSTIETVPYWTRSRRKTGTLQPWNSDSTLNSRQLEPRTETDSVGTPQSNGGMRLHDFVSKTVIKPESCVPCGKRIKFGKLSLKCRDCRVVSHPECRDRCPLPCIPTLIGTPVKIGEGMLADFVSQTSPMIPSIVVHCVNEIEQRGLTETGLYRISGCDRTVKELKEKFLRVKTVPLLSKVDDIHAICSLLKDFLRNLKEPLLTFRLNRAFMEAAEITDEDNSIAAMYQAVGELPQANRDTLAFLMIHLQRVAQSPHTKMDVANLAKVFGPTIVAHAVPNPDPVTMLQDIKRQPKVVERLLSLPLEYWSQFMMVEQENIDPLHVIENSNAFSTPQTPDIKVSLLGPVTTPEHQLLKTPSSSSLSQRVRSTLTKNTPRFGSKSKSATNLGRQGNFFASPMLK

inhibition, inactive:
CC(Sc1nncn1C)C(=O)Nc1nnc(C(C)C)s1 (centres undefined) -0.22%
CC(=O)CSc1nnc(NC(=O)CCc2ccccc2)s1 2.89%
CCNC(=S)NNC(=O)c1cc(Br)cs1 11.2%
CCCCn1c(N)c(N(Cc2ccccc2OC)C(=O)C(C)Oc2ccc(F)cc2)c(=O)[nH]c1=O (centres undefined) 6.07%
C=CCSc1nnc(NC(=O)CSc2nc(CCC)cc(=O)[nH]2)s1 12.2%
COc1cc(NC(=O)CN2C(=O)NC(C)(CCC(C)C)C2=O)cc(OC)c1 (centres undefined) -1.63%
COC(=O)c1[nH]c2ccccc2c1NC(=O)c1c(F)cccc1F -14.4%
COC(=O)c1[nH]c2cc(OC)c(OC)cc2c1NC(=O)c1cccc(OC)c1 10.8%
CCOC(=O)Nc1c(C(=O)OC)[nH]c2cc(OC)ccc12 8.73%
CCOC(=O)c1[nH]c2ccccc2c1NC(C)=O 2.46%
CCOC(=O)c1[nH]c2ccccc2c1NC(=O)CC -0.8%
COC(=O)c1[nH]c2ccc(C)cc2c1NC(=O)Oc1ccccc1 84.7%
C=CCOC(=O)Nc1c(C(=O)OC)[nH]c2ccc(Cl)cc12 0.34%
C=CCOC(=O)Nc1c(C(=O)OC)[nH]c2ccccc12 13.1%
N#Cc1c(/N=C/c2cc(Br)cs2)sc2c1CCC2 14.5%
NC(=O)C[C@@H]1NC(=O)[C@H](CCC(=O)O)NC(=O)c2cc([N+](=O)[O-])cc(I)c2OCC[C@@H](C(N)=O)NC1=O 6.13%
CC1CCN(C(=O)CSc2nnc(-c3cccnc3)o2)CC1 7.43%
Cc1cc(C)nc(NC(=NCCc2c[nH]c3ccccc23)NC(=O)Nc2cccc([N+](=O)[O-])c2)n1 8.14%
Cc1ccc(-c2[nH]ncc2/C=C(\C#N)C(=O)NC2CCCCC2)cc1 6.42%
Cc1cc(C)c(C(=O)N2CCCC(C(=O)c3cc(F)ccc3F)C2)o1 (centres undefined) 5.58%
CCOC(=O)c1[nH]c2ccc(OC)cc2c1NC(=O)c1cccc(OC)c1 5.01%
CCOC(=O)c1[nH]c2ccc(F)cc2c1NC(=O)c1ccccc1C(=O)O 66%
CCc1ccc(CN(C)C(=O)c2cc(COc3ccc(OC)cc3Cl)on2)nc1 10.7%
c1ccc2nc(-c3nccs3)ccc2c1 1.49%
Oc1ccc(-c2nccc(-c3cccs3)n2)cc1 9.71%
COc1cc(CCCN2CCNC[C@@H]2C(C)O)cc(OC)c1OC (some centres undefined) 3.02%
COc1ccc(N2CCN(C(=O)CCCn3c(=O)[nH]c4cc(Cl)ccc4c3=O)CC2)cc1 12.7%
Cc1nnc(SCc2ccc(Cl)c(Cl)c2)s1 5.65%
CCc1noc(C)c1C(=O)NNC(=O)c1ccc(Br)cc1 5.66%
COCCNC(=O)/C(C#N)=C/c1ccc2c(c1)OCO2 0.46%
CCOC(=O)/C(C#N)=C\c1ccc(OC)c(OC)c1 8.76%
N#C/C(=C\c1ccc2c(c1)OCCO2)C(=O)Nc1ccc(C(=O)O)cc1 8.32%
CCOC(=O)/C(C#N)=C/c1ccc(OC)c(OC)c1 5.15%
N#C/C(=C\c1cccc(O)c1)C(=O)Nc1ccc2c(c1)OCCO2 7.83%
COc1cc(/C=C(\C#N)C(=O)Nc2ccccn2)ccc1O 14.9%
Cc1cc(C)c(OCCOCCN(C)C)c(Br)c1 12.7%
CC(C)(C)[C@@H]1C=C(C(N)=O)O[C@H](OCCCCO)C1 4.43%
CN(C(=O)CN1C(=O)NC(C)(c2cccc(Br)c2)C1=O)C1CCCCC1 (centres undefined) 6.93%
COc1ccc2nc(SCCOC(=O)Nc3ccc(Cl)cc3)nc(C)c2c1 9.72%
CC1=C(C(=O)NC2CC(C)(C)Cc3c2cnn3-c2cccc(F)c2)OCCO1 (centres undefined) -2.86%
CCC(C(=O)Nc1cc(C)nn1-c1nc(C)cc(C)n1)c1ccccc1 (centres undefined) 13.7%
O=C1NN(c2ccccc2)C(=O)/C1=C\c1ccccc1 21.7%
O=C1NN(c2ccccc2)C(=O)C1=Cc1ccccc1 13.7%
O=C1NN(c2cccc(Br)c2)C(=O)/C1=C\c1ccc(O)cc1 14.5%
COc1cccc(/C=C2/C(=O)NN(c3ccc(Br)cc3)C2=O)c1O 13.4%
CCC1CCCCN1C(=O)CCS(=O)(=O)c1ccc2c(c1)CCN2C(C)=O (centres undefined) 8.33%
CCOc1ccc(N(CC(=O)Nc2ccccc2OC)S(C)(=O)=O)cc1 9.6%
C/C(=N\NC(=O)OC(C)(C)C)c1ccccc1Br -4.8%
CCCc1cc(=O)[nH]c(SCC(=O)N2CCCCCC2)n1 2.49%
COc1ccc(N2CCN(C(=O)CCS(=O)(=O)c3cccc4nsnc34)CC2)cc1 28%
Cn1nnnc1SCC(=O)Nc1cc(S(=O)(=O)N2CCCC2)ccc1Cl 4.66%
CC(=C/c1ccccc1)/C=N/n1c(C)n[nH]c1=S 15.2%
CC(/C=N/n1c(-c2ccccc2)n[nH]c1=S)=C\c1ccco1 24.1%
CC(/C=N/n1cnnc1)=C\c1ccccc1 3.71%
CC(=C/c1ccccc1)/C=N/n1cnnc1 -1.27%
CC(=O)Nc1ccc(S(=O)(=O)NNC(=O)c2cccc([N+](=O)[O-])c2)cc1 5.98%
COc1ccccc1NC(=O)CCC(=O)c1ccc(-c2ccccc2)cc1 -5.2%
CCc1ccc(NC(=O)C(=O)NCCOc2ccccc2Cl)cc1 -2.71%
Cc1ccccc1C(=O)c1cccn1CC(=O)NC1CCCC(C)C1C (centres undefined) -36.1%
NC(=O)C1(N2CCCCC2)CCN(Cc2ccc(Br)cc2)CC1 -3.42%
CC1CCCN(CCOCCOc2ccc(Br)cc2Cl)C1 (centres undefined) 30.6%
Cc1cc(C)c(OCCOCCN2CCN(C)CC2)c(Cl)c1 22.7%
Cc1ccc(OCCOCCN2CCCC2)c(Br)c1 31.4%
CC1CCN(CCOCCOc2ccc(Br)cc2Cl)CC1 5.16%
Clc1cc(Br)ccc1OCCN1CCOCC1 24.7%
CC(C)(C)c1ccccc1OCCOCCN1CCCCCC1 -5.46%
Cc1cc(Cl)c(OCCOCCN2CCC(C)CC2)c(Br)c1 21.9%
Cc1ccc(C(C)(C)C)c(OCCOCCN2CCCC2)c1 24.1%
Cc1cccc(/C(N)=N/OC(=O)Cc2cccs2)c1 2.9%
Cn1c(=O)c2c(nc(Oc3ccc(-c4ccccc4)cc3)n2C)n(C)c1=O 12.2%
COc1ccc(C(=O)Oc2c(OC)cc(C(=S)N3CCOCC3)cc2OC)cc1 4.31%
Cc1cc(Br)ccc1OCCCCN1CCC(C)CC1 9.17%
Cc1ccc(OCCCCN2CCC(C)CC2)c(Br)c1 17%
C[C@@H]1CN([C@@H](C)CO)C(=O)CCCn2nncc2CO[C@@H]1CN(C)S(C)(=O)=O 12%
COCc1ccc(C(=O)N2CCCCC2C(=O)Nc2ccc(-n3nc(C)cc3C)cc2)o1 (centres undefined) 7.88%
O=C(NCCCNC(=O)c1ccco1)c1ccc(Cl)c(Cl)c1 0%
CC1(C)CC(=O)C(C=Nc2ccccc2)=C(O)C1 2.7%
O=C1CC(c2ccccc2)CC(O)=C1C=Nc1ccccc1O (centres undefined) 4.93%
COc1ccc(N=CC2=C(O)CCCC2=O)cc1 13.3%
CCOc1ccc(N=CC2=C(O)CC(C)(C)CC2=O)cc1 6.9%
COc1ccc(N=CC2=C(O)CC(C)(C)CC2=O)cc1 9.7%
O=C1CC(c2ccccc2)CC(O)=C1C=Nc1ccc(Cl)cc1 (centres undefined) 2.18%
O=C1CCCC(O)=C1C=Nc1cccc(C(F)(F)F)c1 11.5%
CC1(C)CC(=O)C(C=Nc2ccncc2)=C(O)C1 6.33%
Cc1ccc(CN2CCN(/N=C/c3ccc(C)s3)CC2)c(C)c1 4.97%
COc1ccc(Nc2nnc(SCC(=O)NC3CCS(=O)(=O)C3)s2)cc1 (centres undefined) 4.04%
O=C(CN1C(=O)NC2(CCCCCC2)C1=O)N1CCN(S(=O)(=O)c2ccccc2)CC1 0.28%
CC(=O)NC1C(=O)N(CC(C)C)c2ccccc21 (centres undefined) 4.92%
CCCc1ccc2c(N)c(C#N)sc2n1 1.65%
Cc1ccccc1C(=O)N(CC(=O)Nc1sc(C)c(C)c1C(N)=O)C1CCCC1 -20.9%
CCOc1ccc(NC(=O)N(CCC(C)C)C2CCN(C(C)=O)CC2)cc1 4.34%
Nc1ccc2c3c(cccc13)C(=O)N(c1ccccc1)C2=O 5.87%
CCN1C(=O)c2cccc3c(N)ccc(c23)C1=O 7.37%
Cc1ncoc1C(=O)N1CCCC(C(=O)Nc2cccc(-c3ccc(F)cc3)c2)C1 (centres undefined) -3.84%
CCCc1cc(C(=O)OC)c2ccccc2n1 5.2%
O=C(COC(=O)C1CCC(=O)N1)Nc1ccc(Br)cc1 (centres undefined) 15.9%
COc1ccc(CCNC(C(=O)Nc2cc(C)cc(C)c2)c2ccccc2)cc1 (centres undefined) 2.32%
Cc1cc(C)cc(NC(=O)C(NCC2CCCO2)c2ccccc2)c1 (centres undefined) 20.5%
CCC1(C)CC(CCN(Cc2ccco2)C(C)=O)(c2ccccc2)CCO1 (centres undefined) 6.02%
